The list is not random: actives were taken first. Their share in the collection is about 3.3%.
Statin myotox sup: suppression of simvastatin myotoxicity; C2C12 myotubes + simvastatin, ATP luminescence, 48 h; scaled: DMSO 0, geranylgeraniol control 100; rescue of ATP level, % at 7.49 µM; hit rate 0.78% among 330,000; AID 602340;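 active means mean ATP rescue above about 67%, or every replicate alone reaching that limit, limit read from the data, passing the limit was not always enough; inconclusive means no clear call, values can overlap the other calls; inactive means mean under the limit and some replicate under it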;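 further: myotubes were challenged with 10 µM simvastatin during compound exposure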
MITF TRPM1 HTS: MITF TRPM1 promoter activation in melanoma cells; SK-MEL-5 TRPM1-promoter luciferase, 24 h; % of positive control, neutral wells = 0; activation, % at 12.5 µM; hit rate 0.75% among 300,000;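 active means mean activation of at least 80% with every replicate also reaching 80%; inconclusive means mean reaches 80% but some replicate falls short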;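 further: 0% = neutral control wells and 100% = parthenolide positive control wells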
FXN GAA850 act: activators of GAA850 frataxin (FXN) promoter; HEK293 lucGAA850 FXN promoter luciferase reporter, 24 h; percent of 10 µM SAHA response; activation, % at 6 µM; hit rate 0.56% among 360,000; AID 540364;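 active means activation above the average of all compounds screened plus 3 SD, cutoff fixed separately per campaign, cut at about 7.5% in these data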;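 further: 0% = DMSO wells and 100% = 10 µM SAHA wells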
Wnt bcat act: activates Wnt/beta-catenin signaling in a reporter cell assay; activator, plate reader; activation, % at 9.35 µM; hit rate 1.2% among 300,000; in the data active means activation above about 30%, passing the limit was not always enough; inconclusive means no clear call, values can overlap the other calls;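 further: 0% = neutral control wells and 100% = positive control wells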
esBAF inh: blocks esBAF chromatin remodeling in mouse ES cells; Bmi1-luciferase knock-in reporter, 24 h; 100% = twice the neutral-well signal; reporter increase, % at 12.5 µM; hit rate 2% among 350,000; in the data active means activation above about 40%; inconclusive means no clear call, values can overlap the other calls;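 further: 0% = median of the plate's neutral control wells and 100% = double that signal; a rise in the Bmi1 reporter signal indicates esBAF inhibition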
GAA30 counter: activates GAA30 frataxin promoter, counter-screen for GAA850 activators | HEK293 lucGAA30 FXN promoter luciferase, 24 h; DMSO = 0%, 5 µM ipriflavone = 100% | hit rate 66% among 1,900 | shares compounds with FXN GAA850 act | activation, % at 6 µM;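 active means mean activation above the mean of solvent-only control wells plus 3 SD, cut at about 22% in these data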;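 further: counterscreen of GAA850 promoter hits where activity marks nonselective or luminescence artifacts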
GAA850 confirm: GAA850 FXN promoter activation confirmation; shares compounds with FXN GAA850 act; HEK293 lucGAA850 FXN promoter luciferase reporter, 24 h; 100% = activation by SAHA; activation, % at 6 µM; hit rate 86% among 1,900;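 active means mean activation above a set limit taken from the primary screen, cut at about 8% in these data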;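 further: 0% = DMSO wells and 100% = 10 µM SAHA wells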
An asterisk follows results filed as active.

COc1ncnc2sc(-c3ccccc3)cc12 was read as Statin myotox sup 6, MITF TRPM1 HTS 74, FXN GAA850 act 9.0*, esBAF inh 50*, GAA30 counter 106* and GAA850 confirm 37*.
For Nc1nc(N)nc(-c2cc(F)ccc2O)n1 the results were Statin myotox sup -4, MITF TRPM1 HTS 3, FXN GAA850 act 12*, Wnt bcat act 8, esBAF inh 2, GAA30 counter 67* and GAA850 confirm 42*.
CC[C@@]1(C(=O)OC)N[C@H](CN(C)C(=O)Nc2ccc(Cl)cc2)[C@@H]2C(=O)N(Cc3ccccc3)C(=O)[C@@H]21 was read as Statin myotox sup 8, MITF TRPM1 HTS 14, FXN GAA850 act 17*, Wnt bcat act -2, esBAF inh 2, GAA30 counter 22 and GAA850 confirm 11*.
For C[C@H]1CN([C@@H](C)CO)S(=O)(=O)c2ccc(-c3cccnc3)cc2O[C@H]1CN(C)C(=O)C1CCC1 the results were Statin myotox sup -8 and esBAF inh -4.
Screening CC(C)(C)c1ccc(/C=N/N2CCN(c3ccccn3)CC2)cc1 returned FXN GAA850 act -1 and Wnt bcat act 1.
For Cc1noc(C)c1NC(=O)N(C)C[C@@H]1OCCCC[C@H](C)Oc2ccc(NC(=O)Nc3ccc(F)cc3)cc2C(=O)N([C@@H](C)CO)C[C@H]1C the results were esBAF inh 0.
O=C(C[C@@H]1C[C@@H]2c3cc(NC(=O)Nc4ccccc4)ccc3O[C@@H]2[C@@H](CO)O1)NCc1ccccn1 was read as Statin myotox sup 1 and esBAF inh 0.
Screening CCS(=O)(=O)Nc1ccc2c(c1)C(=O)N(C)C[C@@H](OC)[C@H](C)CN(Cc1ccccn1)[C@H](C)CO2 returned Statin myotox sup 1 and esBAF inh -4.
For COc1cccc(-c2noc(CCC(=O)N3CCN(c4cc(C)ccc4C)CC3)n2)c1 the results were Statin myotox sup -9, MITF TRPM1 HTS 0, FXN GAA850 act -1, Wnt bcat act -1 and esBAF inh 2.
For COc1ccccc1NS(=O)(=O)c1ccc(C)c(C(=O)Nc2cc(C)on2)c1 the results were Statin myotox sup -5, MITF TRPM1 HTS -1, FXN GAA850 act -3, Wnt bcat act -3 and esBAF inh -2.
`C[C@@H]1CN([C@H](C)CO)C(=O)c2cccc(NS(=O)(=O)c3cn(C)cn3)c2O[C@H]1CN(C)C(=O)NC1CCCCC1` gave Statin myotox sup 2 and esBAF inh -2.
CO[C@H]1CN(C)C(=O)c2ccc(NC(=O)Nc3ccccc3)cc2OC[C@@H](C)NC[C@H]1C was read as Statin myotox sup -1 and esBAF inh 7.
For S=C(c1ccc(-c2ccccc2Cl)o1)N1CCCCC1 the results were MITF TRPM1 HTS 67, FXN GAA850 act 8.6*, GAA30 counter 113* and GAA850 confirm 39*.
Screening COc1ccccc1-c1cnc2c(c1)C(=O)N([C@@H](C)CO)C[C@H](C)[C@H](CN(C)C(=O)CN(C)C)O2 returned esBAF inh -6.
For CC(C)C[C@@]12C(=O)N(c3ccc(Br)cc3)C(=O)N1[C@H](c1ccc(Br)cc1)[C@@H]1C(=O)N(C(C)(C)C)C(=O)[C@@H]12 the results were Statin myotox sup 9, MITF TRPM1 HTS 5, FXN GAA850 act 17*, Wnt bcat act -5, esBAF inh -5, GAA30 counter 18 and GAA850 confirm 18*.
CSc1nc2ccc(NC(=O)c3ccc(=O)n(C)n3)cc2s1 was read as MITF TRPM1 HTS 4, FXN GAA850 act 5 and Wnt bcat act 13.
CS(=O)(=O)c1ccc(C(=O)NCCN2C(=O)S/C(=C\c3cccnc3)C2=O)cc1[N+](=O)[O-] was read as MITF TRPM1 HTS -68, FXN GAA850 act 14*, Wnt bcat act -9, GAA30 counter 148* and GAA850 confirm 44*.
For COc1cccc(S(=O)(=O)N[C@@H]2CC[C@@H](CCNC(=O)Nc3cc(F)ccc3F)O[C@@H]2CO)c1 the results were Statin myotox sup -13 and esBAF inh 15.
`COC(=O)N(C)C[C@@H]1OCc2ccccc2-c2c(n(C)c3ccccc23)C(=O)N([C@H](C)CO)C[C@@H]1C` gave Statin myotox sup 3, FXN GAA850 act 16*, Wnt bcat act -2, esBAF inh 6, GAA30 counter 33* and GAA850 confirm 14*.
Cc1cccc(C)c1OCc1cc(C(=O)N2CCC(c3ccccc3)CC2)no1 was read as Statin myotox sup 4, MITF TRPM1 HTS 43, FXN GAA850 act 3, Wnt bcat act 9 and esBAF inh 34.
`O=C(c1ccccc1Cl)N1CCN(S(=O)(=O)c2cccs2)CC1` gave Statin myotox sup -1, MITF TRPM1 HTS 0, FXN GAA850 act 0, Wnt bcat act 0 and esBAF inh -5.
O=C(COc1ccccc1Cl)NC(=O)NC1CCCC1 was read as Statin myotox sup 12, MITF TRPM1 HTS 97*, FXN GAA850 act 8.0*, esBAF inh 24, GAA30 counter 111* and GAA850 confirm 30*.
CC(C)NC(=O)NCC[C@@H]1CC[C@H](NS(=O)(=O)c2ccc(-c3ccccc3)cc2)[C@@H](CO)O1 was read as Statin myotox sup 10 and esBAF inh -8.
`COc1ccc(C(C)(C)C)cc1NC(=O)c1cc(S(=O)(=O)N(C)C)ccc1N1CCCC1` gave MITF TRPM1 HTS -2, FXN GAA850 act 15*, Wnt bcat act -1, GAA30 counter -3 and GAA850 confirm 9.3*.
CO[C@H]1CN(C)C(=O)c2cc(NC(=O)Nc3ccccc3)ccc2OC[C@H](C)N(C(C)=O)C[C@H]1C was read as Statin myotox sup 7 and esBAF inh -1.
Screening CC(C)N=c1scc(-c2cccs2)n1/N=C/c1ccc(O)c(O)c1O returned MITF TRPM1 HTS 3, FXN GAA850 act 9.0*, GAA30 counter 49* and GAA850 confirm 23*.
`Cn1c2ccccc2c(=O)c2ccc(NCc3ccc4c(c3)OCO4)cc21` gave Statin myotox sup 1, MITF TRPM1 HTS 20, FXN GAA850 act 11*, Wnt bcat act 6, esBAF inh 44*, GAA30 counter 71* and GAA850 confirm 27*.
Screening COc1cccc(-c2cnc3c(NC=O)cc(-c4ccc(N5CCN(C)CC5)cc4)cn23)c1 returned Statin myotox sup 6, FXN GAA850 act 8.8*, Wnt bcat act 5, esBAF inh 24, GAA30 counter 83* and GAA850 confirm 40*.
CCN1C(=O)[C@H]2[C@@H](c3ccc(C)cc3)N3C(=O)N(c4cccc(Cl)c4)C(=O)[C@@]3(CC(C)C)[C@H]2C1=O was read as Statin myotox sup 1, MITF TRPM1 HTS -2, FXN GAA850 act 17*, Wnt bcat act -3, esBAF inh -4, GAA30 counter 26* and GAA850 confirm 12*.

Source: PubChem BioAssay
